The campaign covered roughly 310,000 compounds. About 2,600 (0.84%) were called active.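 Rule for the calls: active = B-score over 3 SD under the library average, and starting fluorescence ratio not unusually high; inactive = the rest.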 The list comes from a sample in which actives are over-represented; it also holds similar structures and randomly drawn compounds.

Sequence of High affinity choline transporter 1 (Homo sapiens) (Q9GZV3 whole entry, looked up): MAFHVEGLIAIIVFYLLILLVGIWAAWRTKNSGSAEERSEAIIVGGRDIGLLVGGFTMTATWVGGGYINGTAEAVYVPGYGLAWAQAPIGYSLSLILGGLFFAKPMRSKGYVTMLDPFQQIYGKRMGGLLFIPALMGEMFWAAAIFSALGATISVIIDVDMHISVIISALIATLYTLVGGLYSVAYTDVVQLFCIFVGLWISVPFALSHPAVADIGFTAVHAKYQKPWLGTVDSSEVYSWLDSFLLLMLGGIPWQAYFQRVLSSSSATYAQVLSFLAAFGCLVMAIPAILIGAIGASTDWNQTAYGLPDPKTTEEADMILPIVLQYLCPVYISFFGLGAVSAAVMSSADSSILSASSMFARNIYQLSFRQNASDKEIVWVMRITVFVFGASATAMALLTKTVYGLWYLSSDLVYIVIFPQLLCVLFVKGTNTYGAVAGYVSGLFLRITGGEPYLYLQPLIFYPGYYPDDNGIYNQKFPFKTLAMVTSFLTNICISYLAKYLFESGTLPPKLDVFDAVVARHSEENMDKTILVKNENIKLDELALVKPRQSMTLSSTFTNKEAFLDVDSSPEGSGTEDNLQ

This test has as its target High affinity choline transporter 1 (Homo sapiens) (UniProt Q9GZV3). Description: inhibits the human high affinity choline transporter (AID 488975).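 For B-score: choline stimulus applied at its EC90 after an EC20 pre-addition; B-score computed on integrated fluorescence ratio after choline addition.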 Particulars: CHT-expressing cells, membrane potential dye, choline response, at 10 µM; active compounds read low.
`COc1ccc(CCNC(=O)C(=O)NCC2CCCN2S(=O)(=O)c2cccs2)cc1OC` (centres undefined): the B-score entry was “inactive”.

With `CCN1C(=O)[C@@H]2[C@@H](c3ccc(-c4ccccc4)cc3)N3CCCC[C@@]3(C(=O)OC)[C@@H]2C1=O`, the B-score entry is “inactive”.

In the case of `O=C(Cn1ncc2c3ccccc3n(Cc3ccccc3)c2c1=O)NCc1ccccn1`, the B-score entry is “inactive”.

Take `Cc1ccc(CS(=O)(=O)c2ncc(Cl)c(C(=O)Nc3nnc(C)s3)n2)cc1`: the B-score was -9.37 (active).

For `COCCNC(=O)c1ccc(-n2c(SCc3cccnc3)nc3ccccc3c2=O)cc1`, the B-score result was “inactive”.

With `CCCc1cc(=O)[nH]c(SCC(=O)c2c(N)n(CC(C)C)c(=O)n(C)c2=O)n1`, the B-score result was “inactive”.

For `O=C(NCCCN1CCCC1=O)c1ccc(S(=O)(=O)Nc2ccccc2)cc1`, the B-score entry was “inactive”.

Take `COC(=O)C1=C(C)N(C)C(C)=C(C(=O)OC)C1c1cccc(Br)c1`: the B-score entry is “inactive”.

Turning to `Cc1cccnc1NC(=O)c1cccc(S(=O)(=O)N2CCN(c3ccc(F)cc3)CC2)c1`, the B-score was -6.97 (active).

With `CCc1cc2c(NC3CCCC3)ncnc2s1`, the B-score result was “inactive”.

In the case of `COc1ccc(OCC(=O)OCCN(C)C)cc1`, the B-score is -11 (active).

In the case of `Cc1cccc(N(Cc2ccccc2)C(=O)c2cc(S(=O)(=O)N3CCOCC3)ccc2F)c1`, the B-score entry is “inactive”.

As to `Nc1nonc1-n1nnc(C(=O)N/N=C/c2ccccc2O)c1CN1CCCC1`, the B-score entry is “inactive”.

For the molecule `CCCCCCCNC(=O)C1(CC2CC(c3cccc(Br)c3)=NO2)CCN(C(=O)c2cc(OCC)c(OCC)c(OCC)c2)CC1` (centres undefined), the B-score result was “inactive”.

In the case of `CC(C)c1ccc(NC(=O)C2CCCN(S(=O)(=O)c3cccnc3)C2)cc1` (centres undefined), the B-score result is “inactive”.

For the molecule `O=C(CCNC(=O)c1ccc(Br)cc1)NCCCc1ccccc1`, the B-score entry is “inactive”.

Take `O=C(NCCc1ccco1)C(=O)NCCC1CCCCN1S(=O)(=O)c1ccccc1` (centres undefined): the B-score result was “inactive”.

Take `COC(=O)c1ccccc1NC(=O)Cn1nc(C(F)(F)F)c2c1CCC2`: the B-score was -5.17 (active).

For the molecule `COc1ccc(CCNc2cc(N3CCN(C(=O)c4ccccc4OC)CC3)ccc2[N+](=O)[O-])cc1OC`, the B-score result was “inactive”.

Consider `OCCCNc1nc(-c2ccccc2)c2cc(Cl)ccc2n1`, for which the B-score result was “inactive”.

As for `COc1ccc2c(c1)[C@H]1[C@H](CO2)[C@H](c2ccccc2)[C@]2(C)C(=O)Nc3cc(F)c(F)cc3C(=O)N12`, the B-score entry is “inactive”.

Take `O=C(Nc1ccncc1)c1ccccc1[N+](=O)[O-]`: the B-score entry is “inactive”.

Regarding `Cc1c(Cl)c([N+](=O)[O-])nn1CC(=O)NCC1CCCO1` (centres undefined), the B-score result was “inactive”.

Turning to `O=C(/C=C/c1ccc(F)cc1)Nc1cccc(S(=O)(=O)Nc2cccc(C(F)(F)F)c2)c1`, the B-score result was “inactive”.

On to `Cc1nc2ccccc2c(=O)n1-c1ccc(F)c(NC(=O)c2cccs2)c1`, for which the B-score result was “inactive”.

For `Cc1ccc(C(=O)NC2CCCC(C)C2C)cc1S(=O)(=O)N1CCCCC1` (centres undefined), the B-score is -9.32 (active).

Turning to `Cc1ccccc1-n1nnc2c(=O)oc3ccccc3c21`, the B-score was -6.25 (active).

Regarding `CCc1noc(C)c1C(=O)Oc1ccc(N(C)S(=O)(=O)c2ccc(C)c(C)c2)cc1`, the B-score entry is “inactive”.

Consider `CC(NC(=O)c1ccccc1F)c1cccc2ccccc12` (centres undefined), for which the B-score result was “inactive”.

Take `COc1ccc(N2C(=O)CC(SC(C)C)C2=O)cc1` (centres undefined): the B-score result was “inactive”.

For the molecule `COc1ccc(C(=O)C2CCCN(C(=O)c3ccc(OC)o3)C2)c(C)c1` (centres undefined), the B-score result was “inactive”.

Take `COc1ccc(/C=C2\SC(=S)N(CC(=O)NNC(=O)c3ccncc3)C2=O)cc1`: the B-score result is “inactive”.

`CN1C(=O)/C(=C/c2ccc(C(=O)NC3CCCC3)cc2)Oc2ccccc21`: the B-score result was “inactive”.

As to `CCOC(=O)C1CCN(C(=O)c2oc3ccc(S(=O)(=O)N4CCCCCC4)cc3c2C)CC1`, the B-score entry is “inactive”.

In the case of `C/C(CCc1ccccc1)=N\NC(=O)c1ccc(CN2CCOCC2)cc1`, the B-score entry was “inactive”.

In the case of `CC(=O)CC(CC(=O)NC1CCCCC1)c1ccccc1` (centres undefined), the B-score result was “inactive”.

For the molecule `CCOC(=O)N1CCN(C(=O)c2ccccc2SCC(=O)NCC2CCCCC2)CC1`, the B-score entry is “inactive”.

For `CCOc1ccc(/C=C2\SC(=S)N(NC(=O)c3ccncc3)C2=O)cc1OC`, the B-score was -5.15 (active).

Regarding `CCOCCCN(C)C1CCN(C(=O)c2oc3ccccc3c2NC(=O)Cc2cccc([N+](=O)[O-])c2)CC1`, the B-score result was “inactive”.

Regarding `O=C(O)c1ccc(/C=N/NC(=O)c2ccc(Br)cc2)cc1`, the B-score result is “inactive”.

Consider `Cc1ccc(C)c(OCCC(=O)Nc2cccc(S(=O)(=O)N3CCCC3)c2)c1`, for which the B-score result was “inactive”.

For `CCOC(=O)/C(C#N)=C/c1ccc(N2CCCCC2)cc1`, the B-score entry is “inactive”.

As to `Cc1ccc(-c2csc(NC(=O)C3=COCCO3)n2)cc1C`, the B-score entry is “inactive”.

As for `CCCCOc1ccc(Cl)cc1CSc1nncn1N`, the B-score is -4.96 (active).

With `CCC(=O)Nc1nnc(S(=O)(=O)N2CCCc3ccccc32)s1`, the B-score entry was “inactive”.

Take `Fc1ccccc1COc1cccc2cccnc12`: the B-score result is “inactive”.

Consider `Cc1ccc(SCC(=O)Nc2nncs2)cc1`, for which the B-score result is “inactive”.

`O=C(Nc1ccc2c(c1)CCC2)c1cccc(S(=O)(=O)N2CCN(c3ccc(F)cc3)CC2)c1`: the B-score entry was “inactive”.

In the case of `Cc1cc(C)c(S(=O)(=O)n2cc(C(C)C(N)C(=O)O)c3ccccc32)c(C)c1` (centres undefined), the B-score result was “inactive”.

Consider `COc1ccc(/C=C2/SC(=O)N(CCCCCC(=O)Nc3ccccc3C(=O)O)C2=S)cc1`, for which the B-score was -9.31 (active).

Take `C/C(=N\NC(N)=S)c1cccnc1`: the B-score is -9.98 (active).

In the case of `COc1ccc(C(=O)NCC2CCCN2S(=O)(=O)c2cccs2)cc1OC` (centres undefined), the B-score result was “inactive”.

On to `CCOc1ccc(NS(=O)(=O)c2ccc(C(=O)NCC(c3ccccc3OC)N3CCCC3)cc2)cc1` (centres undefined), for which the B-score entry is “inactive”.

For `CCOC(=O)c1c(C)oc2cc(Sc3ccccc3)c(O)c(O)c12`, the B-score entry was “inactive”.

Regarding `CC1=NNC(=O)C1Cc1c(Cl)cccc1Cl` (centres undefined), the B-score result was “inactive”.

Take `COc1ccccc1C(=O)NC(CCSC)C(=O)N1CCN(C/C=C/c2ccccc2)CC1` (centres undefined): the B-score entry is “inactive”.

As to `C=CCn1c(SCc2ccc(C(=O)NCCO)cc2)nc2ccccc2c1=O`, the B-score is -5.96 (active).

As for `O=C(CSC1=NS(=O)(=O)c2cc(F)ccc2N1)Nc1ccccc1F`, the B-score result is “inactive”.

For `Cc1onc(-c2ccccc2Cl)c1C(=O)N(Cc1ccc(N(C)C)cc1)C(C)C`, the B-score entry is “inactive”.

The values above are taken from PubChem BioAssay AID488975 (Johns Hopkins Ion Channel Center, 2010).
